Where “and” joins values, the source holds several entries; their conditions need not be identical. Equal entries are not always repeated. The campaign covered roughly 6,400 compounds. About 610 (9.5%) were called active. This is one part of a sample in which actives are shown more often than they occur. Cut-off read from the data, not from the text of the source: active = activity change below about -70%; inconclusive = no clear call, values can overlap the other calls; inactive = above that. A structure can be active in one record and inactive in another.

The assay can be described thus: T. gondii ME49Luc in HeLa cells, luciferase assay, 72 h, no IFN-y (AID 1259421). To be noted: stronger effect = lower value, concentration not given here.
Consider `CCCCCCN1CCN(c2cccc(Cl)c2)CC1`, for which the activity change, negative = inhibition was 9.58% (inactive). For `O=C(O)CCCCCCNC1c2ccccc2CCc2ccccc21`, the activity change, negative = inhibition was 30.7% (inactive). `NC(=O)c1cn(C2OC(CO)[C@H](O)[C@@H]2O)c2ncnc(N)c12` (stereo partly specified): the activity change, negative = inhibition was -91.9% (active). Then `CCN[C@@H](C)Cc1cccc(C(F)(F)F)c1`, with 3.99% (inactive). The value for `CC(N)Cn1ccc2cc(F)c(Cl)cc21` (stereo unspecified) was 4.63% (inactive). Consider `CN(C(=O)Cc1ccc(Cl)c(Cl)c1)[C@H](CN1CCCC1)c1ccccc1`, for which the activity change, negative = inhibition is 8.8% (inactive) and 17.5% (inactive). The value for `C=CC[C@@]1(O)CC[C@H]2[C@@H]3CCC4=CC(=O)CCC4=C3C=C[C@@]21C` was 9.86% (inactive). Then `CN1C(=O)CN=C(c2ccccc2)c2cc(Cl)ccc21`, with -6.2% (inactive); and `Oc1ccc2c3c1OC1c4c(c5ccccc5n4Cc4ccccc4)CC4(O)C(C2)N(CC2CC2)CCC314` (stereo unspecified), with -1.02% (inactive); and `Oc1c(I)cc(I)cc1I`, with 3.61% (inactive).

In the case of `CN1Cc2ccccc2[C@@H]2c3cccc4[nH]cc(c34)C[C@H]21`, the activity change, negative = inhibition was -78.9% (active). Then `C/C=C(\C)C(=O)N[C@@H](c1ccccc1)[C@@H](O)C(=O)O[C@H]1C[C@@]2(O)[C@@H](OC(=O)c3ccccc3)[C@@H]3[C@]4(OC(C)=O)CO[C@@H]4C[C@H](O)[C@@]3(C)C(=O)[C@H](OC(C)=O)C(=C1C)C2(C)C`, with -82.1% (active); and `CC(N)Cc1c[nH]c2ccc(OCc3cccs3)cc12` (stereo unspecified), with 1.64% (inactive) and -1.85% (inactive). As for `CCCn1c(C)c(C(=O)c2cccc3ccccc23)c2ccccc21`, the activity change, negative = inhibition is 93.6% (inactive). Take `O=Cc1cn(Cc2ccc(Cl)cc2)c2ccccc12`: the activity change, negative = inhibition was 3.18% (inactive).

`CC(=O)O[C@@H]1C[C@@]2(C)[C@H](c3ccoc3)C[C@H]3O[C@]32[C@]2(C)C(=O)C(=O)C3C(C)(C)C(=O)C=C[C@]3(C)C12` (stereo partly specified): the activity change, negative = inhibition was -89.9% (active). Then `NC(=O)CN1C[C@H](O)CC1=O`, with -40.7% (inactive). Then `CC(C)[C@]1(O)[C@@H](OC(=O)c2ccc[nH]2)[C@@]2(O)[C@@]3(C)C[C@]4(O)O[C@@]5([C@H](O)[C@@H](C)CC[C@]35O)[C@@]2(O)C41C`, with 7.71% (inactive); and `CCCCOC(=O)c1ccccc1C(=O)OCCCC`, with 3.08% (inactive) and -9.32% (inactive); and `N#CC(C#N)=Cc1ccc([N+](=O)[O-])c(O)c1`, with -6.99% (inactive).

`CC(C)NCC(O)c1ccc(N)c(C#N)c1` (stereo unspecified): the activity change, negative = inhibition was 11.6% (inactive) and -5.38% (inactive). The value for `c1ccc2c(c1)sc1ccccc12` was -5.87% (inactive); that for `CC1(C)C(=O)[C@@H]2O[C@@H]2[C@@]2(C)C1C[C@@H](O)[C@]1(C)C2CC[C@@]2(C)[C@H](c3ccoc3)OC(=O)C3OC321` (stereo partly specified) was 20.5% (inactive); that for `Cc1[nH]cnc1CCN` was 7.41% (inactive). Then `C=CCN1CCC23c4c5ccc(O)c4OC2/C(=N\NC(=O)c2ccccc2)CCC3(O)C1C5` (stereo unspecified), with 25.6% (inactive); and `C[C@]12CCC3C(CC[C@]4(O)C[C@@H](O)CC[C@]34C=O)[C@@]1(O)CCC2C1=CC(=O)OC1` (stereo partly specified), with -72.5% (active) and -88.8% (active). Then `CC1(C)CC[C@]2(C(=O)O)CC[C@]3(C)[C@H](C(=O)C=C4[C@@]5(C)C=C(C#N)C(=O)C(C)(C)[C@@H]5CC[C@]43C)[C@@H]2C1`, with -98.8% (active). For the compound `CCN1C[C@]2(OC(=O)c3ccccc3NC(C)=O)CC[C@@H](OC)[C@]34C1[C@@H](C[C@H]23)[C@@]1(O)C[C@H](OC)[C@H]2C[C@H]4[C@]1(O)[C@H]2OC`, the activity change, negative = inhibition is 10.9% (inactive).

On to `CO[C@H]1[C@H](O)[C@@H](O[C@H]2CC[C@]3(C=O)C4CC[C@]5(C)[C@@H](C6=CC(=O)OC6)CC[C@]5(O)C4CC[C@@H]3C2)O[C@@H](C)[C@@H]1O` (stereo partly specified), for which the activity change, negative = inhibition is -88% (active).

In the case of `C=CCN1CC[C@]2(C)c3cc(O)ccc3CC1[C@@H]2C`, the activity change, negative = inhibition is 17.7% (inactive). Then `CSCCC(NC(=O)C(Cc1ccccc1)NC(=O)CNC(=O)CNC(=O)C(N)Cc1ccc(O)cc1)C(=O)O` (stereo unspecified), with 10.2% (inactive). The value for `Oc1ccc2c3c1O[C@H]1c4oc5ccccc5c4C[C@@]4(O)C(C2)N(CC2CC2)CC[C@]314` was -2.8% (inactive).

As to `CC[C@H]1CN2CCC1C[C@@H]2[C@H](O)c1ccnc2ccc(OC)cc12` (stereo partly specified), the activity change, negative = inhibition was 19.4% (inactive).

For the compound `CC(C)=CCCC1(C)C=Cc2c(O)c3c(c(CC=C(C)C)c2O1)OC12C(=CC4CC1C(C)(C)OC2(CC=C(C)C(=O)O)C4=O)C3=O` (stereo unspecified), the activity change, negative = inhibition is -77.9% (active). The value for `CC(=O)Oc1ccc(Cl)c2cccnc12` was -3.09% (inactive). Then `Cc1ccc2c(c1)Cc1c(C(=O)NN3CCCCC3)nn(-c3ccc(Cl)cc3Cl)c1-2`, with -71% (active) and -58.8% (inactive).

`FC(F)(F)c1cccc(C2=CCN(CCc3ccc4ccccc4c3)CC2)c1`: the activity change, negative = inhibition is 10.1% (inactive) and 11.9% (inactive). As for `C[C@]12CC[C@H]3[C@@H](CCC4=CC(=O)CC[C@@]43C)[C@@H]1CC[C@H]2O`, the activity change, negative = inhibition was 8.39% (inactive). The value for `C[C@]12CC[C@H](OC3OC(O)C(O)C(O)C3O)C=C1CCC1C2CC[C@]2(C)[C@@H](c3ccc(=O)oc3)CC[C@]12O` (stereo partly specified) was -83.9% (active); that for `CCN1CC2(COC(=O)c3ccccc3N3C(=O)CC(C)C3=O)CCC(OC)C34C5CC6C(OC)CC(O)(C5C6OC)C(O)(C(OC)C23)C14` (stereo unspecified) was 4.55% (inactive); that for `CCN1C[C@]2(OC(=O)c3ccccc3NC(C)=O)CCC(OC)[C@]34C1[C@H](CC23)[C@@]1(O)CC(OC)[C@H]2CC4C1(O)[C@H]2OC` (stereo partly specified) was -6.02% (inactive). The value for `CCCCC1(C2CCCC2)Cc2cc(OCCCC(=O)O)c(Cl)c(Cl)c2C1=O` (stereo unspecified) was -6.67% (inactive).

Turning to `O=c1oc2ccccc2c(O)c1Cc1c(O)c2ccccc2oc1=O`, the activity change, negative = inhibition is -3.14% (inactive) and 12.5% (inactive). The value for `CN1C2CCC1CC(OC(=O)c1cc(Cl)cc(Cl)c1)C2` (stereo unspecified) was -1.24% (inactive) and 2.27% (inactive); that for `C[C@@H]1O[C@@H](O[C@@H]2C[C@@H](O)[C@]3(CO)[C@H]4[C@H](O)C[C@]5(C)[C@@H](C6=CC(=O)OC6)CC[C@]5(O)[C@@H]4CC[C@]3(O)C2)[C@H](O)[C@H](O)[C@H]1O` was -77.1% (active); that for `Oc1ccc2c3c1OC1[C@@H](O)CC[C@@]4(O)[C@@H](C2)N(CC2CCC2)CC[C@]314` (stereo partly specified) was 3.08% (inactive). Then `C=C(C)C1Cc2c(ccc3c(=O)c4c(oc23)COc2cc(OC)c(OC)cc2-4)O1` (stereo unspecified), with -1.04% (inactive). Then `CC[C@H]1CN2CCC1C[C@@H]2[C@@H](O)c1ccnc2ccc(OC)cc12` (stereo partly specified), with 14.8% (inactive) and 8.86% (inactive); and `CC(=O)[C@H]1CC[C@H]2[C@@H]3CC[C@H]4C[C@H](O)CC[C@]4(C)[C@H]3CC[C@]12C`, with 2.36% (inactive); and `CC(=O)C1CCC2C3CCC4C[C@H](O)CCC4(C)C3C[C@H](O)C12C` (stereo partly specified), with 3.84% (inactive).

For the compound `Cc1c(C(=O)c2cccc3ccccc23)c2cccc3c2n1[C@@H](CN1CCOCC1)CO3`, the activity change, negative = inhibition was 46.7% (inactive). Take `CC(C)(C)NC[C@H](O)COc1cccc2[nH]c(C#N)cc12`: the activity change, negative = inhibition was 0.543% (inactive). Then `N#CC(C#N)=Cc1ccc(O)c(O)c1`, with 10.7% (inactive) and 7.11% (inactive). Then `O=C(CCCN1CCC2(CC1)C(=O)N(Cc1cccc(F)c1)CN2c1ccccc1)c1ccc(F)cc1`, with 10% (inactive) and -81.6% (active). The value for `CN1C2C[C@H](OC(=O)[C@H](CO)c3ccccc3)C[C@H]1[C@@H](O)C2` was 4.91% (inactive); that for `CN1CCc2cc(Cl)c(O)cc2[C@H]2c3ccccc3CC[C@@H]21` was -4.73% (inactive); that for `CC(=O)O[C@@H]1CC2C(C)(C)C(=O)C=C[C@]2(C)C2CC[C@]3(C)C(=CC(=O)O[C@H]3c3ccoc3)[C@@]21C` (stereo partly specified) was -83.5% (active). In the case of `CN(C)c1ccc(/C=C2\CCCN=C2c2cccnc2)cc1`, the activity change, negative = inhibition is -1.7% (inactive) and -12.2% (inactive). As to `O=C(N[C@H]1CN2CCC1CC2)c1ccc(Cl)cc1`, the activity change, negative = inhibition was 10.2% (inactive) and 9.22% (inactive). The value for `COC(=O)[C@@H]1C[C@H](OC(C)=O)C(=O)[C@H]2[C@@]1(C)CC[C@H]1C(=O)O[C@H](c3ccoc3)C[C@]21C` was 11.7% (inactive) and 9.72% (inactive); that for `N[C@]1(C(=O)O)CC[C@@H](C(=O)O)C1` (racemic) was 3.76% (inactive). Then `CCCC(C)C1(CC)C(=O)NC(=O)NC1=O` (stereo unspecified), with 19.8% (inactive). The value for `C[C@]12CC[C@H](O)C[C@H]1CC[C@@H]1[C@@H]2CC[C@]2(C)[C@@H](C3=CC(=O)OC3)CC[C@]12O` was -86.6% (active); that for `CCCCCCC(C)(C)c1ccc(C2CC(O)CCC2CCCO)c(O)c1` (stereo unspecified) was 0.246% (inactive). In the case of `C[C@]12CC[C@H]3[C@@H](CCC4=CC(=O)CC[C@@H]43)[C@@H]1CC[C@@H]2O`, the activity change, negative = inhibition was -79.7% (active). Consider `CCC(CO)NC(=O)C1C=C2c3cccc4c3c(cn4C)CC2N(C)C1` (stereo unspecified), for which the activity change, negative = inhibition was 0.967% (inactive).

These data come from PubChem BioAssay AID1259421 (Broad Institute, 2018).
